# Hits are enriched below; roughly 9.4% of the tested compounds scored in any of these assays.
# NPC1 prom act – qHTS Assay for NPC1 Promoter Activators; Huh7 NPC1 promoter luciferase reporter, 24 h; Potency, µM (top dose mostly 9.22 µM), without a hit: at the top dose activation, actives largely listed as activators; hit rate 2.4% among 320,000; AID 485313, 2010; note: % of control where 0% means no effect; nearly all actives have a fitted effect of over 60% in size
#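 Huh7 reporter cells (NPC1 promoter driving luciferase) are dosed with compound for 24 h at 37 °C, 5% CO2; luciferase detection reagent is then added and luminescence measured after 10 min at ambient temperature.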
# SMN2 splice enh – qHTS Assay for Enhancers of SMN2 Splice Variant Expression | HEK293 SMN2-luciferase splicing reporter, luminescence, 30-36 h | Potency, µM (doses to about 46.1 µM), inactives show top-dose activity change, positive = activation, usual class: activators | hit rate 2.8% among 210,000; note: % of control where 0% means no effect; nearly all actives have a fitted effect of over 55% in size
#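 HEK293 cells carry an SMN2 minigene-luciferase reporter in which exon 7 inclusion puts luciferase in frame. Cells were seeded at 2000 cells/well, attached for 10-12 hours, then exposed to compounds for 30-36 hours at 37C before ONE-Glo luminescence.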
# Rab9 prom act – qHTS Assay for Rab9 Promoter Activators. Huh7 Rab9 promoter-luciferase reporter, luminescence, 24 h. Potency, µM (titrated, usually from 9.22 µM), for the others: top-dose activation, negative = inhibition, most hits filed as activators. hit rate 2.8% among 320,000; note: % of control where 0% means no effect; nearly all actives have a fitted effect of over 60% in size
#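 Quantitative HTS format; Huh7 Rab9-luciferase reporter cells (1500/well) receive compound 2 h post-plating, incubate 24 h at 37 °C, then get luciferase reagent for 10 min before luminescence reading.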
# FLuc counter – qHTS profiling assay for firefly luciferase inhibitor/activator using purifed enzyme and Km concentrations of substrates (counterscreen for miR-21 project); purified FLuc, Km substrates, luminescence inhibition; Potency, µM (titrated, usually from 57.5 µM), inactives show top-dose activity change, negative = inhibition, most hits filed as inhibitors; hit rate 6.9% among 360,000; AID 588342, 2011;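 note: plate controls were vehicle for no effect and reference inhibitor for full effect; nearly all actives have a fitted effect of over 55% in size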
# Target sequence (P08659 whole entry, looked up): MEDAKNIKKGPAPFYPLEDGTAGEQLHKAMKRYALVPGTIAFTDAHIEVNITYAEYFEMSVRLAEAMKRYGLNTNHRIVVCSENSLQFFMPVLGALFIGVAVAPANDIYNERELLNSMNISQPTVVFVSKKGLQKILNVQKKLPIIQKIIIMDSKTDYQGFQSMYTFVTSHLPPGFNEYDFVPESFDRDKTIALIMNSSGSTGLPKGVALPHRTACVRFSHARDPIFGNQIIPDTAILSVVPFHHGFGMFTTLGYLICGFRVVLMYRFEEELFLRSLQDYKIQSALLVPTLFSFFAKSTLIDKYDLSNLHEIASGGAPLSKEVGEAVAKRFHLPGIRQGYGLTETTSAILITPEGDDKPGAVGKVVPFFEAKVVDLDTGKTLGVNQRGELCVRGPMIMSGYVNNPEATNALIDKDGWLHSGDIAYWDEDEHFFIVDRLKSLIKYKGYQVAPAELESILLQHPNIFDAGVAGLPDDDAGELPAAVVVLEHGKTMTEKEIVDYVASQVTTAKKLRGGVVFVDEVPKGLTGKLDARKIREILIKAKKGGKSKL
#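 Purified P. pyralis luciferase (10nM final) with 10uM D-luciferin and 10uM ATP (Km levels) in 50mM Tris acetate pH 7.5, 10mM Mg acetate, 0.01% Tween-20, 0.05% BSA; qHTS 6-point titration, ~60 µM downward; luminescence read.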
# ELG1 DNA repair – qHTS screen for small molecules that inhibit ELG1-dependent DNA repair in human embryonic kidney (HEK293T) cells expressing luciferase-tagged ELG1; hit rate 2.3% among 330,000; Potency, µM (top dose mostly 46.1 µM), for inactives: at the top dose activity change, negative = inhibition, actives largely listed as inhibitors; AID 504467, 2011; HEK293T ELG1-luciferase reporter, luminescence, 16 h; DNA damage induced by 5-fluorouridine; note: % is set by controls: 0 for no effect and ±100 for the full control effect; nearly all actives have a fitted effect of over 55% in size
#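 Quantitative HTS, concentration-response format. 2,000 cells/well co-treated with 5-fluorouridine and compound, 16 hr in 5% CO2 at 37 °C; ONE-Glo luminescence read after 30 min.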
# ELG1 genotox – qHTS screen for small molecules that induce genotoxicity in human embryonic kidney (HEK293T) cells expressing luciferase-tagged ELG1. HEK293T ELG1-luciferase reporter, luminescence, 16 h. AID 504466, 2011. Potency, µM (top dose mostly 46 µM), for inactives: at the highest dose activity change, positive = activation, usual class: activators. hit rate 1.3% among 330,000; note: % of control where 0% means no effect; nearly all actives have a fitted effect of over 60% in size
#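 Screening used a luciferase reporter fused to human ELG1 in HEK293T cells. Luminescence was read on a CCD plate imager after 16 hr exposure and 30 min ONE-Glo incubation.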
# Active calls of the source: *; ? = inconclusive; nt = not tested or not shown; [ ] = another dose, or the depositor's remark. Calls come from the whole dose curve; as a rule, active = well fitted curve in the direction sought with a large enough effect; inconclusive = small, poorly fitted or top-dose-only effect, or another doubt; inactive = no such curve, though single readings can be large; an effect the other way counts as inactive or inconclusive. Potency is the fitted concentration of half-maximal effect.
SMILES,NPC1 prom act,SMN2 splice enh,Rab9 prom act,FLuc counter,ELG1 DNA repair,ELG1 genotox
CC(C)(C)C(=O)OCc1nc(-c2ccc3c(c2)OCCO3)cs1,2.8µM*,nt,3.2µM*,0.54µM*,?,?
CCc1c(C(=O)N/N=C/c2cccs2)nnn1-c1nonc1N,17%,nt,15%,12µM*,18%,4%
CCN1C/C(=C/c2ccc(OC)c(O)c2)C(=O)/C(=C/c2ccc(OC)c(O)c2)C1,-45%,-105%,-44%,4%,?,-21%
COc1nc(OC)nc(N2CCC(C(=O)NCc3ccco3)CC2)n1,-2%,6%,-5%,-1%,-14%,-1%
COc1ccc(CCNc2nc(-c3ccccn3)cs2)cc1OC,-5%,nt,13%,-18%,18µM*,-5%
COc1ccccc1NC(=O)c1cnc(SCC(=O)NCC2CCCO2)n(C)c1=O (stereo not given),-2%,nt,-1%,5.4µM*,-13%,6%
O=C(NCc1ccco1)c1cc(-c2cccs2)on1,3.2µM*,?,2.8µM*,11µM*,?,?
CCc1cccc(NC(=O)Cn2cc(C(=O)c3ccncc3)c(=O)c3cc(C)c(C)cc32)c1,nt,nt,nt,-6%,nt,nt
CS(=O)(=O)Nc1ccc(Nc2c3ccccc3nc3ccccc23)cc1,nt,5%[9.22 µM],nt,nt,nt,nt
CCN=c1scc(C)n1/N=C/c1ccc(O)c(O)c1O,1%,-15%,20%,3.4µM*,4%,-4%
O=C(c1cn(-c2ccccc2)nc1-c1ccc(F)cc1)N1CCOCC1,3%,-2%,6%,?,-14%,2%
CCOc1cc(C(=O)N2CC(=O)Nc3ccc(F)cc3C2c2ccccc2)cc(OCC)c1OCC (stereo not given),nt,-2%,nt,-10%,nt,nt
CCOC(=O)C1CCN(C(=O)c2ccc(NC(=O)c3nsc4ccccc34)cc2)CC1,nt,nt,nt,15µM*,nt,nt
Cc1ccc(C(=O)COC(=O)C(CC(C)C)NC(=O)C2CCC(C)CC2)cc1 (stereo not given),nt,-10%,nt,-11%,nt,nt
Cn1cc(C(=O)C(=O)N2CCc3ccccc32)c2ccccc21,3.2µM*,nt,2.8µM*,1%,?,?
CCS(=O)(=O)Nc1ccc(C2=NN(C(=O)c3ccccc3)C(c3cccs3)C2)cc1 (stereo not given),1%,nt,0%,4%,16µM*,-10%
COc1ccc(C2c3c(n(C)c4ccccc34)C(=O)N2CC(=O)Nc2ccc(Cl)cc2)cc1 (stereo not given),nt,nt,nt,-9%,nt,nt
Cc1cc(C)cc(OCC(=O)Nc2ccc(Cl)c(-c3nc4ncccc4o3)c2)c1,nt,-17%,nt,-2%,nt,nt
O=C(CC1N=C2c3ccccc3N=C(SCC(=O)Nc3cccc(C(F)(F)F)c3)N2C1=O)NCc1cccs1 (stereo not given),nt,4%,nt,4%,nt,nt
COc1ccc2c(c1OC)C(=O)N(c1cccc(/C=C/C(=O)O)c1)C2,29%,nt,24%,3µM*,?,?
COc1ccc(C(=O)/C=C/Sc2nc3ccccc3o2)cc1,-20%,nt,-43%,2.4µM*,?,9%
O=C(NC(=S)Nc1cc(C(F)(F)F)ccc1Cl)c1ccccc1,1%,-13%,0%,-1%,1%,1%
CCN(CC)S(=O)(=O)c1cc(NC(=O)COc2ccc(C#N)cc2OC)ccc1C,1%,-4%,-2%,5%,13µM*,-8%
O=C(Nc1nnc(-c2ccncc2)o1)c1ccc2ccccc2c1,-3%,nt,-4%,-12%,-5%,-17%
COC(=O)c1c(NC(=O)CN2CCN(Cc3ccc4c(c3)OCO4)CC2)sc(C)c1C,1%,-15%,2%,2%,8.2µM*,-1%
SMILES,NPC1 prom act,SMN2 splice enh,Rab9 prom act,FLuc counter,ELG1 DNA repair,ELG1 genotox
CC(=O)c1ccc(OCCCC(=O)Nc2ccc3c(c2)OCCO3)cc1,1%,nt,9%,-2%,?,16%
COc1cccc(C(=O)N2CCN(c3ccccn3)CC2)c1,-3%,nt,-2%,-1%,3%,-3%
O=c1oc2ccccc2cc1-c1cn2ccccc2n1,0.11µM*,nt,?,0.095µM*,?,?
COc1cccc(C(=O)Nc2ccc3nc(N4CCC(C)CC4)cc(C)c3c2)c1,nt,-8%,nt,-11%,nt,nt
COc1ccc(N2Cc3ccc(OC)c(OC)c3C2=O)cc1,2µM*,nt,?,4.8µM*,?,10µM*
CC(=O)CSc1nnc(-c2ccc3c(c2)OCO3)o1,?,14µM*,2.8µM*,6.7µM*,?,?
CCOC(=O)c1ccc(NC(=O)c2cn(-c3ccccc3)nc2-c2ccc(C)cc2)cc1,nt,8%,nt,-6%,nt,nt
O=C(CSc1nc(=O)n(Cc2ccco2)c2c1CCC2)Nc1cccc(F)c1,nt,nt,nt,-13%,nt,nt
Cc1ccc(-c2nc(CCNC(=O)c3ccco3)cs2)cc1,-10%,nt,-2%,17µM*,?,-9%
CN(C(=O)c1ccco1)c1nnc(-c2ccc(F)cc2)s1,2.2µM*,nt,3.2µM*,6.7µM*,?,?
COc1ccc(C2=NC(C)(C)N(CC(=O)Nc3cccc(C)c3)C2=O)cc1,nt,-19%,nt,-4%,nt,nt
Cc1cccc(Nc2nc(Nc3cccc(C)c3)nc(N3CCOCC3)n2)c1,nt,-13%,nt,-7%,nt,nt
CCNC(=S)NNC(=O)c1cc(-c2cccc(OC)c2)nc2ccccc12,24%,?,15%,0.67µM*,?,?
CC(C)(C)OC(=O)NCCCCCNC(=O)c1[nH]cnc1C(=O)Nc1ccccc1,2%,nt,2%,?,?,-10%
Cc1nnc(SCCC(=O)Nc2nc(-c3ccccc3)ns2)s1,nt,-18%,nt,-13%,nt,nt
O=C(O)c1cc(N/N=C/c2cccnc2)ccc1Cl,26%,nt,24%,19µM*,?,5%
COc1ccc2cc(C(=O)CS(=O)(=O)c3ccccc3)c(=O)oc2c1,-11%,nt,0%,0.95µM*,?,?
COCCn1c(C)cc(C(=O)CSc2nc3ccccc3o2)c1C,0.63µM*,7.9µM*,0.35µM*,1.3µM*,?,?
Cc1csc2c(N3CCN(C(=O)Nc4ccc(OC(F)(F)F)cc4)CC3)ncnc12,-1%,nt,1%,-20%,?,-10%
CCCSc1oc(-c2cccs2)nc1S(=O)(=O)c1ccc(Cl)cc1,nt,-10%,nt,-8%,nt,nt
COc1cc(OC)cc(C(=O)N/N=C/c2ccc(OC)c(COc3ccc(F)cc3)c2)c1,-24%,-16%,-10%,8%,-14%,-4%
O=C(NC1CC2CCCC(C1)N2C(=O)NC1CCCCC1)c1ccc(F)cc1 (stereo not given),3%,nt,-3%,6%,-13%,1%
CCc1ccc(NC(=O)c2cc(C)no2)cc1,?,nt,?,12µM*,?,?
O=C(COC(=O)C1CCC1)c1c[nH]c2ccccc12,-1%,nt,2%,11µM*,0%,1%

# Bioassay records deposited in PubChem BioAssay by National Center for Advancing Translational Sciences (NCATS).
